Among the data in PubChem BioAssay AID651744 (Broad Institute, 2012) are inhibition values, retold here.

In general, inhibition refers to the change of the read-out against control, counted positive when it falls.

Screen size: about 5,600 compounds; about 3,100 (55%) were called active. Roughly 3% stayed inconclusive and do not appear here. So high a share suggests a set chosen from earlier hits. Not all results are given here. Unmarked numbers belong to inactive results.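 Rule for the calls: active = mean loss of cell viability signal at or above a set limit, and enough replicates individually reaching it; inconclusive = meets only the mean limit or only the replicate share; inactive = meets neither condition.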

A short description of this experiment: NIH/3T3 fibroblast cytotoxicity, confirmation, cytotoxicity control, cell-based, cherry-pick, single point, set 2 (AID 651744).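 Note: 0% = median of neutral control wells and 100% = median of positive control wells.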 The settings on record: NIH/3T3 viability, CellTiter-Glo ATP luminescence, 90 h; at 24.9 µM; active compounds read high. On the technique in general: ATP-based viability assays read luminescence as a measure of living cells.
As for `N#C[C@@H]1[C@@H](c2ccc(C#Cc3cccc(F)c3)cc2)[C@@H](CO)N1C(=O)C1CCC1`, the inhibition is 22.8%.

Turning to `C[C@H](CO)N1C[C@H](C)[C@@H](CN(C)Cc2ccc(-c3ccccc3)cc2)Oc2ccc(NC(=O)CCC(F)(F)F)cc2CC1=O`, the inhibition is 105% (active). As for `C[C@H]1CN([C@@H](C)CO)C(=O)CCCn2cc(nn2)CO[C@H]1CN(C)C(=O)c1ccccc1`, the inhibition is 7.66%. Turning to `O=S(=O)(c1ccc(F)cc1)N1CCCCN2[C@H](C1)[C@H](c1ccc(C3=CCCCC3)cc1)[C@@H]2CO`, the inhibition was 105% (active). The result for `N#C[C@@H]1[C@H](c2ccc(C#Cc3cccc(F)c3)cc2)[C@@H](CO)N1C(=O)C1CCCC1` reads 105% (active). The result for `CC(C)CC#Cc1ccc2c(c1)O[C@H](CN(C)S(=O)(=O)c1cccc(F)c1)[C@@H](C)CN([C@@H](C)CO)S2(=O)=O` reads 105% (active); that for `O=C(c1cccnc1)N1CCCCN2[C@@H](CO)[C@H](c3ccc(C#Cc4ccccc4)cc3)[C@@H]2C1`, 66.5% (active); that for `CC(C)(C)[S@@](=O)N1Cc2cc(C(=O)NCc3ccc4c(c3)OCO4)nc(-c3cccc(-c4ccccc4)c3)c2[C@H]1CCO`, 49% (active). The result for `C[C@@H](O)C#Cc1ccc([C@@H]2[C@H](CO)N3CCCCN(S(=O)(=O)c4ccccc4)C[C@@H]23)cc1` reads 3.32%; that for `COc1cccc(S(=O)(=O)Nc2ccc3c(c2)[C@H]2C[C@H](CC(=O)NCc4ccc(Cl)cc4)O[C@H](CO)[C@H]2O3)c1`, 4.86%; that for `CNC[C@H]1OCCCC[C@H](C)Oc2ccc(NC(=O)Nc3c(C)noc3C)cc2C(=O)N([C@H](C)CO)C[C@H]1C`, 11.5%. Regarding `CC(C)NC(=O)N1[C@H](C#N)[C@H](c2ccc(C#CC3CCCCC3)cc2)[C@H]1CO`, the inhibition is 67.4% (active).

Consider `C[C@@H]1CN([C@@H](C)CO)S(=O)(=O)c2ccc(C#Cc3ccc(F)cc3)cc2O[C@H]1CN(C)C(=O)c1ccccn1`, for which the inhibition was 92.1% (active). The result for `C[C@@H]1CN([C@@H](C)CO)C(=O)Cc2cc(NC(=O)C3CCCCC3)ccc2O[C@@H]1CN(C)Cc1ccc(C(=O)Nc2ccccc2N)cc1` reads 59.4% (active); that for `CC(C)CC#Cc1ccc2c(c1)O[C@H](CN(C)Cc1cccnc1)[C@H](C)CN([C@@H](C)CO)S2(=O)=O`, 97% (active); that for `C[C@H]1CN([C@@H](C)CO)C(=O)c2ccccc2-c2ccccc2CO[C@@H]1CN(C)S(=O)(=O)c1ccc(C(F)(F)F)cc1`, 9.87%. Consider `C[C@H](CO)N1C[C@H](C)[C@@H](CN(C)C(=O)Nc2cc(F)ccc2F)Oc2cc(C#CC3CC3)ccc2S1(=O)=O`, for which the inhibition was 55.6% (active). As for `COc1ccc(NC(=O)Nc2ccc3c(c2)C(=O)N([C@H](C)CO)C[C@@H](C)[C@H](CN(C)Cc2ccc(Cl)c(Cl)c2)OCCCC[C@@H](C)O3)cc1`, the inhibition was -0.512%. The result for `COc1ccc(NC(=O)N(C)C[C@@H]2Oc3c(NC(=O)NC4CCCCC4)cccc3C(=O)N([C@@H](C)CO)C[C@@H]2C)cc1` reads 2.03%. The result for `CCC(=O)N1CC[C@@H]2[C@@H](CO)N(C)c3ccc(-c4cccc(OC)c4)cc3[C@@H]21` reads -5.88%. The result for `COc1ccc(S(=O)(=O)Nc2ccc3c(c2)C(=O)N([C@H](C)CO)C[C@H](C)[C@H](CN(C)Cc2ccc(C(F)(F)F)cc2)O3)cc1` reads 97.6% (active). Regarding `C[C@@H]1CCCCO[C@@H](CN(C)Cc2ccc(Cl)c(Cl)c2)[C@H](C)CN([C@H](C)CO)C(=O)c2cc(NC(=O)Nc3ccc(F)cc3)ccc2O1`, the inhibition is 1.24%. In the case of `CN(C)C(=O)c1ccc(-c2ccc3c(c2)[C@H]2[C@H](CCN2C(=O)c2ccc4c(c2)OCO4)[C@H](CO)N3)cc1`, the inhibition was -8.51%. The result for `C[C@H]1CCCCO[C@H](CN(C)S(=O)(=O)c2ccc(Cl)cc2)[C@@H](C)CN([C@@H](C)CO)C(=O)c2cc(NC(=O)Nc3ccc4c(c3)OCO4)ccc2O1` reads 7.66%; that for `CC(=O)N1[C@H](CNC(=O)C2CC2)[C@@H](c2ccc(-c3cccc(F)c3)cc2)[C@@H]1CO`, 13%; that for `CC(=O)N(C)C[C@H]1Oc2cc(C#CCN(C)C)ccc2S(=O)(=O)N([C@@H](C)CO)C[C@@H]1C`, 16.1%. Turning to `COc1ccc(NC(=O)N(C)C[C@@H]2OCCCC[C@@H](C)Oc3ccc(NS(=O)(=O)c4ccc(Cl)cc4)cc3C(=O)N([C@H](C)CO)C[C@H]2C)cc1`, the inhibition is -14.7%. On to `CO[C@H](CN(C)S(=O)(=O)c1ccc(Cl)cc1)[C@@H](C)CN(Cc1ccccc1Cl)[C@H](C)CO`, for which the inhibition is 74% (active). On to `O=C(c1cccc(F)c1)N1CC[C@@H]2[C@@H](CO)Nc3ccc(C#Cc4cccc(F)c4)cc3[C@@H]21`, for which the inhibition was 105% (active). In the case of `COc1ccccc1NC(=O)N1CCCCN2[C@H](C1)[C@H](c1ccc(-c3ccccc3)cc1)[C@@H]2CO`, the inhibition was 14.8%.

On to `COCC(=O)N(C)C[C@@H]1Oc2ncc(C#Cc3ccccc3OC)cc2C(=O)N([C@@H](C)CO)C[C@H]1C`, for which the inhibition was 34.8% (active).

For `CC(C)C#Cc1ccc2c(c1)O[C@H](CN(C)Cc1ccccc1)[C@H](C)CN([C@@H](C)CO)S2(=O)=O`, the inhibition was 106% (active). With `CN(C)CC#Cc1ccc([C@H]2[C@H]3CN(S(=O)(=O)c4ccccc4F)CCCCN3[C@H]2CO)cc1`, the inhibition is 18.4%. The result for `C[C@@H]1CN([C@H](C)CO)S(=O)(=O)c2ccc(C#CC3CCCC3)cc2O[C@@H]1CN(C)Cc1cccnc1` reads 104% (active); that for `C[C@H](O)C#Cc1ccc([C@@H]2[C@H]3CN(S(=O)(=O)c4ccccc4)CCCCN3[C@H]2CO)cc1`, 25.4%. In the case of `COc1ccccc1C#Cc1ccc([C@@H]2[C@H](CO)N3CCCCN(C(=O)C4CC4)C[C@@H]23)cc1`, the inhibition is 100% (active). The result for `Cc1ccc(S(=O)(=O)N(C)C[C@@H]2OCCCC[C@@H](C)Oc3ccc(NS(=O)(=O)c4ccc(F)cc4)cc3C(=O)N([C@H](C)CO)C[C@H]2C)cc1` reads -22.2%; that for `CN1c2ccc(-c3ccccc3)cc2[C@H]2[C@H](CCN2C(=O)Cc2ccccn2)[C@H]1CO`, 9.27%.
